# Pf growth 96h: P. falciparum growth inhibition at 96 hour, primary screen for plastid delayed-death inhibitors; P. falciparum luciferase reporter growth, 96 h; Potency, µM (titrated, usually from 28.7 µM), for the others: at the top dose activity change, negative = inhibition, actives largely listed as inhibitors; 320,000 tested, 6.9% active; further: on the % scale 0 is the no-effect control and ±100 the full control effect
#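 Two parasite generations (96 h, 37 C, 5% CO2) of compound exposure in infected erythrocytes (0.05% parasitemia, 2% hematocrit). Luciferase-reporter P. falciparum; decreased luminescence indicates inhibited growth, aimed at apicoplast-acting delayed death.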
# SARS PLP yeast: blocks SARS-CoV papain-like protease in a yeast assay; AID 485353; 330,000 tested, 0.19% active; S. cerevisiae expressing SARS-CoV PLpro, growth rescue; Potency, µM (titrated, usually from 32.9 µM), for inactives: top-dose activity, positive = growth rescue, hits mostly activators; calls by dose curve; further: 0% is about no effect; nearly all actives have a fitted effect of over 55% in size
# HCV inhibitor: HCV inhibition | Huh7.5.1 HCVcc-Cre infection, luciferase reporter, 44 h | Potency, µM (doses to about 41.8 µM), for the others: top-dose activity change, negative = inhibition, hits mostly inhibitors | 340,000 tested, 3.4% active | AID 651820; further: on the % scale 0 is the no-effect control and ±100 the full control effect
#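 A cell-based infection assay in which seeded cells (1,000 per well) receive test compound after 4 h, are inoculated with HCVcc-Cre at approximately 0.5 moi, and are incubated 44 h before luminescence detection.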
# Pf growth 48h: P. falciparum growth inhibition at 48 hours (one generation); 310,000 tested, 5.9% active; P. falciparum luciferase growth in erythrocytes, 48 h; AID 504832; Potency, µM (top dose mostly 28.7 µM), for the others: at the top dose activity change, negative = inhibition, actives largely listed as inhibitors; further: on the % scale 0 is the no-effect control and ±100 the full control effect
#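 Luciferase-expressing P. falciparum in infected erythrocytes (2% hematocrit, 0.1% parasitemia final) in RPMI 1640/0.5% Albumax were exposed to compound for 48 hours at 37 C, 5% CO2; growth read as luminescence.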
# NS1 inh: blocks influenza NS1 protein function. Potency, µM (highest dose often 46.1 µM), without a hit: at the highest dose activity, positive = more growth. 270,000 tested, 0.4% active; calls by dose curve; further: actives are rising curves; nearly all actives have a fitted effect of over 50% in size
#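 OD600 was taken as the measure of yeast growth restored by compound in an NS1-expressing S. cerevisiae strain. Cells had been washed out of glucose medium and diluted 1:100 into galactose -URA medium, pH 6.0.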
# AMA1-RON2 inh: disrupts binding of P. falciparum AMA1 to RON2; AlphaScreen AMA1-biotinylated RON2 peptide binding; 360,000 tested, 0.2% active; Potency, µM (series often up to 58.2 µM), inactives show at the top dose activity change, negative = inhibition, actives largely listed as inhibitors;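 further: 0% = vehicle wells and -100% = peptide control; nearly all actives have a fitted effect of over 45% in size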
#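 AMA1 (3D7) with his tag at 25 nM final met compounds first, then biotinylated RON2 peptide at 25 nM; detection used donor plus acceptor beads, 10 µg/mL apiece, read by AlphaScreen after 30 min at room temperature.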
# Numbers without * were called inactive; ? = inconclusive; / = no result given; [ ] = another dose, or the depositor's remark. Compounds with a hit are over-represented: about 12% of the library has one in this group of screens. Unless noted, the call rests on the fitted dose curve; in most records, active means well fitted curve in the direction sought with a large enough effect; inconclusive means small, poorly fitted or top-dose-only effect, or another doubt; inactive means no such curve, though single readings can be large; an effect the other way counts as inactive or inconclusive. Potency means the concentration at half of the fitted maximal effect.
SMILES,Pf growth 96h,SARS PLP yeast,HCV inhibitor,Pf growth 48h,NS1 inh,AMA1-RON2 inh
COc1ccccc1N(CC(O)COc1ccc(C)cc1)S(=O)(=O)c1ccccc1 (stereo not given),2.08µM*,-15.5%,5.8%,?,-6.6%,2.9%
CC(C)NCCCCOc1ccc(Br)cc1Cl,27.0%,-0.2%,10µM*,?,-1.6%,11.0%
Cc1ccc(NC(=O)CO/N=C/c2ccccc2C)c(C)c1,2.33µM*,-6.1%,-6.1%,?,-5.9%,9.1%
Cc1cc(N2CCOCC2)nc(SCC(=O)c2ccc(Cl)cc2)n1,?,5.0%,-24.3%,?,-54.5%,3.5%
Cc1ccc(NC(=O)CCl)c(C)c1,10.4µM*,19.2%,?,1.85µM*,2.1%,3.5%
CC(=O)c1ccc2c(c1)C1C(Cl)C(Sc3ccccc3[N+](=O)[O-])CC1C(c1ccccc1)N2 (stereo not given),?,0.0%,?,?,-10.0%,-29.0%
CCN(CC)CCNCc1ccc(-c2ccc(Cl)cc2)o1,11.7µM*,-0.3%,?,?,-9.9%,-8.0%
O=[N+]([O-])c1nn(-c2ccc3c(c2)OCCO3)n(O)c1=Nc1ccc(Cl)cc1,?,11.7%,7.08µM*,15.1%,-8.8%,-11.1%
Cc1ccc(S(=O)(=O)N(C)c2c(C)ccc(S(=O)(=O)N3CCN(C)CC3)c2C)cc1,?,-17.7%,-0.1%,-27.5%,-1.7%,7.5%
COCCn1c(N)c(C(=O)NCc2cccs2)c2nc3ccccc3nc21,?,-25.1%,?,?,-101.5%,13.3%
CCN(Cc1ccc(O)cc1)CC1CCCN(CCc2cccc(F)c2)C1 (stereo not given),11.7µM*,1.3%,8.91µM*,2.33µM*,-9.2%,6.6%
Cc1ccc(S(=O)(=O)N2CCN(C(=O)COC(=O)CSc3ccc(C)c(C)c3)CC2)c(C)c1,21.2%,-0.3%,7.1%,?,/,-5.0%
CN1CCC(=C2c3ccccc3Sc3ccccc32)CC1,?,/,10µM*,4.26µM*,/,-9.4%
CCOC(=O)c1cnc2c(N=Nc3cccc(Cl)c3)c(N)nn2c1N,0.657µM*,4.9%,/,12.8%,0.7%,/
COc1ccc(-n2nc([N+](=O)[O-])c(=NCc3ccc4c(c3)OCO4)n2O)cc1,7.38µM*,-6.0%,?,242.7%,-1.7%,-28.7%
CCOC(=O)N1CCN(c2cc3nccnc3cc2F)CC1,/,-1.9%,5.9%,11.7%,3.7%,-16.5%
O=C1Nc2c(c(=O)[nH]c(=O)n2Cc2ccccc2)C1(NS(=O)(=O)c1ccccc1)C(F)(F)F (stereo not given),14.7µM*,0.9%,-1.2%,76.0%,-0.2%,-3.3%
CCN(C(=O)Cc1cccs1)c1nnc(-c2cc(OC)c(OC)c(OC)c2)s1,-17.4%,-0.3%,?,5.22µM*,-39.2%,5.4%
O=C(CN1C(=O)NC2(CCc3ccccc32)C1=O)c1ccc(F)cc1 (stereo not given),-15.9%,0.6%,7.9%,10.4%,/,-15.7%
CN1CCN(CCCNC(=O)c2ccc(CS(=O)(=O)c3ccc(Br)cc3)o2)CC1,8.28µM*,0.0%,4.4%,/,1.3%,-2.5%
CNC(=O)c1cc(NC(=O)CCn2nc(-c3ccc(C)cc3)c3ccccc3c2=O)ccc1OC,?,-0.4%,-1.6%,0.0%,-2.4%,-4.4%
CCOC(=O)C1=CC[C@@H](c2cc(OC)c(OC)c(OC)c2)N(S(=O)(=O)c2ccc(C)cc2)[C@H]1C(=O)OCC,/,2.9%,11.3%,/,/,-8.2%
Cc1ccc(NC(=O)Cc2nc(COC(=O)Cc3cccc(C(F)(F)F)c3)cs2)cc1,31.3%,-1.2%,8.4%,2.6%,/,6.2%
O=C(CN1C(=O)NC2(CCc3ccccc32)C1=O)Nc1ccc(Cl)cc1F (stereo not given),/,/,/,/,/,-4.5%
CCSc1nnc(N2C(=O)c3ccc(C(=O)c4ccc(C(=O)O)cc4)cc3C2=O)s1,10.4µM*,-0.6%,11.4%,9.5%,?,-2.8%
SMILES,Pf growth 96h,SARS PLP yeast,HCV inhibitor,Pf growth 48h,NS1 inh,AMA1-RON2 inh
CNCc1ccccc1Sc1cccc2ccccc12,?,0.7%,?,?,-17.5%,-11.2%
O=[N+]([O-])c1nn(-c2ccc3c(c2)OCCO3)n(O)c1=Nc1ccccc1,-7.8%,-49.8%,?,?,-14.4%,?
O=C(NCc1cccs1)C1C(=O)Nc2ccccc2C(=O)N1Cc1ccccc1 (stereo not given),/,/,/,/,/,7.2%
COc1cc([N+](=O)[O-])ccc1NC(=S)Nc1cccc(C(=O)O)c1,1.47µM*,6.2%,?,-9.7%,13.9%,-3.5%
CCN(C(=O)Cc1ccccc1OC)c1nnc(-c2ccncc2)s1,?,-3.4%,?,?,-16.4%,-4.2%
CCCNC(=O)C1(CC2CC(c3ccccc3)=NO2)CCN(C(=O)OC(C)(C)C)CC1 (stereo not given),/,/,-4.2%,/,/,1.0%
Cc1cc(N2CCOCC2)nc(SCc2c(Cl)cccc2Cl)n1,265.5%,-70.5%,11.2µM*,0.9%,-31.3%,-0.8%
CC(C)c1ccc(-c2c(C#N)c(N)nc(SCC(=O)N3CCCCCC3)c2C#N)cc1,5.22µM*,6.3%,9.1%,/,4.6%,9.4%
O=C1Cc2ccccc2Sc2ccccc21,41.5%,-3.0%,-0.5%,49.7%,5.6%,-1.1%
O=C(N/N=C/c1ccc(Br)cc1)c1ccc(Br)o1,35.7%,-20.0%,-2.4%,38.6%,2.3%,6.4%
Cc1cc2c(NCc3ccccc3)ncnc2s1,3.3%,-11.6%,7.94µM*,?,-33.1%,0.9%
NC(=O)c1ccccc1NC(=O)COC(=O)CSCc1cccc(Cl)c1,/,-0.3%,14.8%,/,/,6.1%
COc1cccc(O)c1CN1CCCC(C(=O)c2cccc(C(F)(F)F)c2)C1 (stereo not given),?,-2.5%,?,2.94µM*,-0.1%,?
CCN(CC)S(=O)(=O)N1CCC(C(=O)NCc2ccc3c(c2)OCO3)CC1,2.62µM*,25.1%,25.6%,-10.2%,13.8%,-6.5%
Nc1nnc(CC(=O)N/N=C\c2cc([N+](=O)[O-])ccc2O)s1,10.4µM*,-4.4%,10.0%,12.2%,-33.8%,-13.7%
COc1ccc([C@@H](Nc2ccccn2)c2cc(C(C)(C)C)cc(C(C)(C)C)c2O)cc1,/,/,/,/,-0.6%,/
Cc1cccc(OCCSCc2nc3ccccc3[nH]2)c1,?,-14.5%,6.31µM*,?,-94.9%,-2.5%
Cn1c(=O)c2c(nc(N3CCOCC3)n2C/C=C/c2ccccc2)n(C)c1=O,?,0.3%,-9.3%,-5.9%,-0.1%,3.7%
CN1C[C@H](C(=O)N[C@@]2(C)O[C@@]3(O)[C@H]4CCCN4C(=O)[C@@H](Cc4ccccc4)N3C2=O)C=C2c3cccc4[nH]cc(c34)C[C@@H]21,/,/,/,/,15.6%,/
Cc1ccc(-n2ncc3c2CCCC3NC(=O)c2ccccc2N2CCOCC2)cc1C (stereo not given),-1.1%,-17.4%,-27.0%,?,-110.3%,-1.0%
c1ccc(C2=NC(c3ccccc3)N=C(c3ccccc3)N2)cc1,-26.4%,10.6%,11.7%,?,-3.1%,-0.2%

# Screening results (PubChem)
